Data published in PubChem BioAssay (NCATS).
Activity calls are given as the source filed them. Calls follow the shape of the dose curve; as a rule, active = well fitted inhibition curve with a large enough effect; inconclusive = small, poorly fitted or top-dose-only effect; inactive = flat fitted curve, though single readings scatter.

biological target: Luciferin 4-monooxygenase (Photinus pyralis) (UniProt P08659); experiment: Primary firefly luciferase (FLuc) qHTS assay for identification of artifact compounds. (AID 1845220); conditions: purified firefly luciferase, luminescence, 5 min; series mostly up to 54.1 µM; activity change, negative = inhibition: at the top concentration; also: nearly all actives have a fitted effect of over 60% in size;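 as to activity change, negative = inhibition: plate controls were DMSO vehicle for no effect and no enzyme for full effect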
Procedure, shortened: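 Titrated compounds were incubated 15 min at RT, protected from light, with luciferin and ATP at 10 uM; reaction started with 10 nM FLuc, luminescence imaged at 5 min, and concentration-response fitted by Hill equation.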

Row | Compound | activity change, negative = inhibition | outcome
1 | CC(C)=CCC[C@](C)(O[C@@H]1O[C@H](CO)[C@@H](O)[C@H](O)[C@H]1O)[C@H]1CC[C@]2(C)[C@@H]1[C@H](O)CC1[C@@]3(C)CC[C@H](O)C(C)(C)C3[C@@H](O[C@@H]3O[C@H](CO)[C@@H](O)[C@H](O)[C@H]3O[C@@H]3O[C@@H](C)[C@H](O)[C@@H](O)[C@H]3O)C[C@]12C (some centres undefined) | -2.06% [at 11.6 µM] (inactive) | –
2 | O=C(C[C@@H]1C(C(=O)O)=CO[C@@H](O[C@@H]2O[C@H](CO)[C@@H](O)[C@H](O)[C@H]2O)/C1=C\CO)OCCc1ccc(O)cc1 | – | inactive [at 25.7 µM]
3 | CC1CCC2(C)CCC3(C)C(=CCC4C5(C)CCC(O)C(C)(C(=O)O)C5CCC43C)C2C1C (centres undefined) | 0.963% [at 25.7 µM] (inactive) | –
4 | Cc1ccc(C)c(S(=O)(=O)n2cnc3ccccc32)c1 | 4.57% (inactive) | –
5 | C=C1CC[C@H]2[C@@](C)(CCC(O)[C@@]2(C)CO)[C@@H]1/C=C/C(=C\C(=O)O)C(=O)O (some centres undefined) | 0.404% (inactive) | –
6 | CCC(C)C(=O)O[C@H]1C[C@](C)(O)[C@]23OC(C)(C)[C@H](C[C@H](OC(=O)c4ccccc4)[C@]2(COC(C)=O)[C@H]1OC(=O)C(C)CC)[C@H]3OC(C)=O (some centres undefined) | 0.558% [at 25.7 µM] (inactive) | –
7 | CC(=O)/C=C/C1(O)C(C)=CC(=O)CC1(C)C (centres undefined) | – | inactive
8 | CC1(C)CC[C@]2(C(=O)O)CC[C@]3(C)C(=CCC4[C@@]5(C)C[C@H](O)[C@H](O[C@@H]6O[C@H](CO)[C@@H](O)[C@H](O)[C@H]6O)[C@@](C)(CO)C5[C@H](O)C[C@]43C)[C@@H]2C1 (some centres undefined) | -6.04% [at 25.7 µM] (inactive) | –
9 | C=C(CC/C=C(\C)C(=O)O)C1(O)CC=C(C)CC1 (centres undefined) | -8.8% (inactive) | –
10 | O=C(Cc1ccc(Cl)cc1)Nc1cnccc1C(=O)O | -2.87% (inactive) | –
11 | CC(C)(O)C1CCC2(C)CCCC(C)(O)C2C1 (centres undefined) | 2.54% (inactive) | –
12 | CCC(C)C(=O)OC[C@H]1O[C@H](O[C@H]2O[C@H](CO)[C@@H](O)[C@H](O)[C@H]2O)[C@H](O)[C@@H](O)[C@@H]1O (some centres undefined) | 2.89% [at 25.7 µM] (inactive) | –
13 | CC(=O)O[C@@H]1[C@H](O[C@@H]2O[C@H](CO)[C@@H](O)[C@H](O)[C@H]2O)[C@@H](O[C@@H]2O[C@@H](C)[C@H](O)[C@@H](O[C@@H]3O[C@H](CO)[C@@H](O)[C@H](O)[C@H]3O)[C@H]2O)[C@H](OC(=O)[C@]23CCC(C)(C)C[C@H]2C2=CCC4[C@@]5(C)C[C@H](O)[C@H](O[C@@H]6O[C@H](C(=O)O)[C@@H](O)[C@H](O)[C@H]6O)[C@@](C)(C(=O)O)C5CC[C@@]4(C)[C@]2(C)CC3)O[C@@H]1C (some centres undefined) | – | inactive [at 11.6 µM]
14 | COC(=O)C1=COC(O[C@@H]2O[C@H](COC(=O)/C=C/c3ccc(O)cc3)[C@@H](O)[C@H](O)[C@H]2O)C2C(CO)=CCC12 (some centres undefined) | -0.0766% [at 25.7 µM] (inactive) | –
15 | CC(=O)OC1CCC2(C)C(CCC3(C)C2CC=C2C4CC(C)(C)CCC4(C)CCC23C)C1(C)C(=O)O (centres undefined) | 1.66% [at 25.7 µM] (inactive) | –
16 | C/C1=C\CC[C@]2(C)O[C@H]2C(=O)c2c(C)coc2C1 | 4.42% (inactive) | –
17 | COC(=O)C1=CO[C@@H](O[C@@H]2O[C@H](CO)[C@@H](O)[C@H](O)[C@H]2O)[C@H]2[C@@H]1[C@H](O)C[C@]2(C)O | – | inactive [at 25.7 µM]
18 | C/C=C(\C)C(=O)OCC1OC(OCC2OC(OC3(CO)OC(CO)C(O)C3O)C(O)C(O)C2O)C(O)C(O)C1O (centres undefined) | -2.14% [at 25.7 µM] (inactive) | –
19 | CC(C)C(NC(=O)c1ccc(O)cc1)C(=O)N1CCCC1C(=O)Nc1c(O)cccc1C(=O)O (centres undefined) | 1.17% [at 25.7 µM] (inactive) | –
20 | Cc1c(F)cc(C(=O)NC2CC2)cc1-c1ccc(C(=O)NCC(C)(C)C)cn1 | -0.397% (inactive) | –

Row | Compound | activity change, negative = inhibition | outcome
21 | O=C(OC[C@H]1O[C@H](O[C@]2(CO)O[C@H](CO)[C@@H](O)[C@@H]2O)[C@H](O)[C@@H](O)[C@@H]1O)c1ccc(O)cc1 | -1.53% [at 25.7 µM] (inactive) | –
22 | CSC(=O)OCC1=C[C@@H]2OC(=O)C3=CO[C@@H](O[C@@H]4O[C@H](CO)[C@@H](O)[C@H](O)[C@H]4O)[C@H]1[C@@H]32 | – | inactive [at 25.7 µM]
23 | C=C(C(=O)OC)[C@]12O[C@@](C)(CC[C@@]3(O)/C(=C\C)C(=O)O[C@]3(C)C[C@@H]1OC(=O)C(CO)CN1CCCC1C(=O)O)CC2=O (some centres undefined) | – | inactive [at 25.7 µM]
24 | CC1OC(OC2CCC3(C)C(CCC4(C)C3C=CC35OCC6(CCC(C)(C)CC63)CCC45C)C2(C)CO)C(OC2OC(CO)C(O)C(O)C2O)C(O)C1OC1OC(CO)C(O)C(O)C1O (centres undefined) | 1.11% [at 11.6 µM] (inactive) | –
25 | C=C[C@]1(C)C[C@@H](OC(=O)CSC2C[C@H]3CC[C@@H](C2)N3C)[C@]2(C)[C@H](C)CC[C@]3(CCC(=O)[C@H]32)[C@@H](C)[C@@H]1O (some centres undefined) | – | inactive
26 | N#CC1C(=O)N=C(c2cc(Cl)ccc2O)C=C1c1cc(OCc2ccccc2)cc(OCc2ccccc2)c1 (centres undefined) | – | inactive
27 | C/C=C(\C)C(=O)OCC1OC(OC2OC(CO)C(O)C(O)C2O)C(O)C(O)C1O (centres undefined) | 2.66% [at 25.7 µM] (inactive) | –
28 | FC(F)(F)Oc1ccc(-c2ccc3nnc(C(F)(F)F)n3c2)cc1 | 3.95% (inactive) | –
29 | C/C(=C\C(=O)C(C)C1CCC2C3=C(CCC21C)C1(C)CCC(=O)C(C)(C)C1(O)CC3)C(C)(C)O (centres undefined) | 0.592% [at 25.7 µM] (inactive) | –
30 | CC(C)c1ccc2c(c1)[C@H](O)CC1[C@@](C)(C(=O)O)CCC[C@]21C (some centres undefined) | -4.79% (inactive) | –
31 | O=c1[nH]ccc2nc(-c3ccc(CN4CCC(c5nc(-c6ccccn6)n[nH]5)CC4)cc3)c(-c3ccccc3)cc12 | – | inactive
32 | C=C(C)C1CCC2(C(=O)OC3OC(COC4OC(CO)C(O)C(O)C4O)C(OC4OC(C)C(O)C(O)C4O)C(O)C3O)CCC3(C(=O)O)C(CCC4C5(C)CCC(=O)C(C)(C)C5CCC43C)C12 (centres undefined) | – | inactive [at 11.6 µM]
33 | C/C=C1/[C@H](O[C@@H]2O[C@H](CO)[C@@H](O)[C@H](O)[C@H]2O)OC=C2C(=O)O[C@@H]3C[C@@H](C(C)CO)[C@H](COC(=O)C[C@H]21)[C@H]3C (some centres undefined) | – | inactive [at 25.7 µM]
34 | O=C(CCc1ccccc1)c1c(O)c([C@@H]2O[C@H](CO)[C@@H](O)[C@H](O)[C@H]2O)c(O)c([C@@H]2O[C@H](CO)[C@@H](O)[C@H](O)[C@H]2O)c1O | 4.36% [at 25.7 µM] (inactive) | –
35 | C/C(=C\CCC(C)(C)O)CCO[C@@H]1O[C@H](CO[C@@H]2O[C@@H](C)[C@H](O)[C@@H](O)[C@H]2O)[C@@H](O)[C@H](O)[C@H]1O | 2.28% [at 25.7 µM] (inactive) | –
36 | CCC/C=C/C=C/C1CC(O)C(O)C(=O)C1CO (centres undefined) | – | inactive
37 | C[C@@H](c1ccccc1)N(C(N)=NC#N)c1cccc2ncccc12 | – | inactive
38 | COC(=O)CCC1(C)C(C(C)(C)O)C(O)CC2(C)Oc3c(C)c4c(c(OC)c3CC21)C(=O)OC4 (centres undefined) | 1.01% [at 25.7 µM] (inactive) | –
39 | O=C(C[C@@H]1C(C(=O)O)=CO[C@@H](O[C@@H]2O[C@H](CO)[C@@H](O)[C@H](O)[C@H]2O)/C1=C\CO)OCCc1ccc(O)c(O)c1 | – | inactive [at 25.7 µM]
